# In publication PMC7862700, “An all-to-all approach to the identification of sequence-specific readers for epigenetic DNA modifications on cytosine”:
# Tests used:
# Assay in all cases: DAPPL (digital affinity profiling via proximity ligation, sequencing); 10 mM Tris-HCl pH 7.5, 50 mM NaCl, 1 mM DTT, 4% glycerol, room temperature, 30 min; GST-TFs on glutathione beads, 16-mer random dsDNA library, 0.1% formaldehyde crosslink after washing; high values mean tight binding
# FEV = biological target: T1, FEV (Homo sapiens, UniProt Q99581 1-238); details: protein: recombinant; tags: N-terminal GST; dsDNA, one strand shown
# T1 sequence: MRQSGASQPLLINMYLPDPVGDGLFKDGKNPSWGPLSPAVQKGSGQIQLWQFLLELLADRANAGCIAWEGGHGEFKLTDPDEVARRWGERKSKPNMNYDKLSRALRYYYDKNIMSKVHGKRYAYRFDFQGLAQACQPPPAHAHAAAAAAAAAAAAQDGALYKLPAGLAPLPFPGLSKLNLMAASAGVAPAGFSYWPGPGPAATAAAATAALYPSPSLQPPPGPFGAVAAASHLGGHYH
# Outline: (§1)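 Each value of binding signal is a hexamer's read frequency for a factor divided by the same hexamer's frequency in the tag-only sample. Barcoded, bead-captured GST fusions of human transcription factors made in yeast were pooled with that sample and incubated with 200 nmole of a random double-stranded 16-mer DNA library in Tris/NaCl/DTT/glycerol buffer at room temperature for 30 min. Washing, 0.1% formaldehyde crosslinking, proximity ligation, PCR and Illumina NextSeq500 sequencing followed.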
# ETV5 = ETV5 (Homo sapiens, UniProt P41161 1-510); details: protein: recombinant; tags: N-terminal GST; dsDNA, one strand shown
# Outline: as §1
# HSF1 = HSF1 (Homo sapiens, UniProt Q00613 1-529); details: protein: recombinant; tags: N-terminal GST; chain copies: 3; dsDNA, one strand shown
# Outline: as §1
# SPIC = biological target: T2, SPIC (Homo sapiens, UniProt Q8N5J4 1-248); details: protein: recombinant; tags: N-terminal GST; dsDNA, one strand shown
# T2 sequence: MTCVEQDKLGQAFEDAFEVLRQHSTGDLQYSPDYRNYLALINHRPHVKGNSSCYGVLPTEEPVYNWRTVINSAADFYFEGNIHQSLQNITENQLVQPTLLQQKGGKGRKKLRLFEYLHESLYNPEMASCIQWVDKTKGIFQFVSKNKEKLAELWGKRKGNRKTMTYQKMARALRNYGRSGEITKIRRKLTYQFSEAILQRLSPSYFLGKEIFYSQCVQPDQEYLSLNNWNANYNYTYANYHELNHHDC
# Outline: as §1
# ELF4 = ELF4 (Homo sapiens, UniProt Q99607 1-663); details: protein: recombinant; tags: N-terminal GST; dsDNA, one strand shown
# Outline: as §1
# ELK4 = biological target: T3, ELK4 (Homo sapiens, UniProt P28324-2 1-405); details: protein: recombinant; tags: N-terminal GST; dsDNA, one strand shown
# T3 sequence: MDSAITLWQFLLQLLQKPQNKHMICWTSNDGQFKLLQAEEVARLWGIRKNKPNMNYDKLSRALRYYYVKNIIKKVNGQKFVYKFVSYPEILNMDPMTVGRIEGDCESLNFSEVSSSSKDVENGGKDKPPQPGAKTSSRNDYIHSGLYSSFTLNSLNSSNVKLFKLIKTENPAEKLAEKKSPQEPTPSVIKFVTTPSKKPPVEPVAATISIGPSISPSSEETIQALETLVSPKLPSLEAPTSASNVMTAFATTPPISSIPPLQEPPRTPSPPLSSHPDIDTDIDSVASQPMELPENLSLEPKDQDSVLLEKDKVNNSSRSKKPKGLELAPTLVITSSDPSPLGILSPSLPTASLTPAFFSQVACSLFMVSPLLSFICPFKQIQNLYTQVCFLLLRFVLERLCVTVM
# Outline: as §1
# ETV2 = biological target: T4, ETV2 (Homo sapiens, UniProt O00321 1-342); details: protein: recombinant; tags: N-terminal GST; dsDNA, one strand shown
# T4 sequence: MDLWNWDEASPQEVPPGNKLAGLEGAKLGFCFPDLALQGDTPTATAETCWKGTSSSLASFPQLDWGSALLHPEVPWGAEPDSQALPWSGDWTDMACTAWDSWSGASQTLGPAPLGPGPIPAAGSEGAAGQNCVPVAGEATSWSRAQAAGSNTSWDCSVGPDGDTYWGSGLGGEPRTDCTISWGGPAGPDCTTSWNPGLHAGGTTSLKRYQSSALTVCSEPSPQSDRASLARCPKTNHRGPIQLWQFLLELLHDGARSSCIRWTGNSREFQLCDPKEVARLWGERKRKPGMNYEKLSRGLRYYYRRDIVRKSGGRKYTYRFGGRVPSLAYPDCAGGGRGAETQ
# Outline: as §1
# ELF3 = biological target: T5, ELF3 (Homo sapiens, UniProt P78545 1-371); details: protein: recombinant; tags: N-terminal GST; dsDNA, one strand shown
# T5 sequence: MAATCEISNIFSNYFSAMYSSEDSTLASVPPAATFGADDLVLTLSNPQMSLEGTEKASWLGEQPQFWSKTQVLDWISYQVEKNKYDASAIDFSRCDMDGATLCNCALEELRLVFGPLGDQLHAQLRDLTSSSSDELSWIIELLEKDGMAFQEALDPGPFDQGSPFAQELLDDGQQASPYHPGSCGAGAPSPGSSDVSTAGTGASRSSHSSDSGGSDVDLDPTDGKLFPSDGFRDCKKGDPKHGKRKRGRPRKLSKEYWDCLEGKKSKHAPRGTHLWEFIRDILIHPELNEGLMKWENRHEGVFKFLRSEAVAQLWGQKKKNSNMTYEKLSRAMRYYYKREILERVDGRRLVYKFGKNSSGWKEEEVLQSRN
# Outline: as §1
# CRX = CRX (Homo sapiens, UniProt O43186 1-299); details: protein: recombinant; tags: N-terminal GST; dsDNA, one strand shown
# Outline: as §1
# ETV1 = ETV1 (Homo sapiens, UniProt P50549 1-477); details: protein: recombinant; tags: N-terminal GST; dsDNA, one strand shown
# Outline: as §1
# ERF = biological target: T6, ERF (Homo sapiens, UniProt P50548 1-548); details: protein: recombinant; tags: N-terminal GST; dsDNA, one strand shown
# T6 sequence: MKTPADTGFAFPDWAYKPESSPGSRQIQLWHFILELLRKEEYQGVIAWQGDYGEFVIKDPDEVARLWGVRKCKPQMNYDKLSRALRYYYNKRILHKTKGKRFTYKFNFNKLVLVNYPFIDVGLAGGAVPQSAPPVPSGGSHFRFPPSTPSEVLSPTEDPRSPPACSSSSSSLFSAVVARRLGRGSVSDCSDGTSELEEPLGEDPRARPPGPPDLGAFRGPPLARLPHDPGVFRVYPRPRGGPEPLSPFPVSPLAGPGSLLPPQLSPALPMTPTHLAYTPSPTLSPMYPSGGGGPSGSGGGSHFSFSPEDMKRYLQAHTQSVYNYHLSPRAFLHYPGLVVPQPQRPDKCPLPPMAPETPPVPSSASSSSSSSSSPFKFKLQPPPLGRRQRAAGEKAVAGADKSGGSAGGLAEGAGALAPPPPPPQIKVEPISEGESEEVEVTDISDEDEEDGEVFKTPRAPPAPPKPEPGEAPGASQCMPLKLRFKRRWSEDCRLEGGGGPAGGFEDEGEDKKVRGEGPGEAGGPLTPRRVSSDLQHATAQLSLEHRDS
# Outline: as §1
# ETV3L = biological target: T7, ETV3L (Homo sapiens, UniProt Q6ZN32 1-361); details: protein: recombinant; tags: N-terminal GST; dsDNA, one strand shown
# T7 sequence: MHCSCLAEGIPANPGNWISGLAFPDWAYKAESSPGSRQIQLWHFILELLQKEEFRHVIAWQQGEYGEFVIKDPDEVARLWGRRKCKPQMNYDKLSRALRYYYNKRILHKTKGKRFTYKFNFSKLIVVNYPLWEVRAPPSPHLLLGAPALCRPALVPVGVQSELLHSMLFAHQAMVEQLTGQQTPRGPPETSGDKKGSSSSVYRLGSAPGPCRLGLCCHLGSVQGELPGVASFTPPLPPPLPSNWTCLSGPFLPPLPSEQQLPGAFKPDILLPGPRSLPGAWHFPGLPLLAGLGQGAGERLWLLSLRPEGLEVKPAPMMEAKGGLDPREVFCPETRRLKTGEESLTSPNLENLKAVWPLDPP
# Outline: as §1
# ETS2 = biological target: T8, ETS2 (Homo sapiens, UniProt P15036 1-469); details: protein: recombinant; tags: N-terminal GST; dsDNA, one strand shown
# T8 sequence: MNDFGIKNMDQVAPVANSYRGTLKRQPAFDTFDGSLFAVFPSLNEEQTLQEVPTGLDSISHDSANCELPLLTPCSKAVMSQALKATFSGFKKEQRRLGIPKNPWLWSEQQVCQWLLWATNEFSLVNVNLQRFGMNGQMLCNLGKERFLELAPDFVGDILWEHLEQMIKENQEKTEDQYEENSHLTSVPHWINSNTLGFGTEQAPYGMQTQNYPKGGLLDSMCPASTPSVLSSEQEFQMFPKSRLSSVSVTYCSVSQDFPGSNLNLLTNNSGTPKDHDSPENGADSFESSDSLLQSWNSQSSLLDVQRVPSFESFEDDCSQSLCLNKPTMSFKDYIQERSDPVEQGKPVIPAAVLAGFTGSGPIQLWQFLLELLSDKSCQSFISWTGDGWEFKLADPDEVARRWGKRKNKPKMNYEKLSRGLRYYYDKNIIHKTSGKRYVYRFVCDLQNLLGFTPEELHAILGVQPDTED
# Outline: as §1
# SPDEF = biological target: T9, SPDEF (Homo sapiens, UniProt O95238 1-335); details: protein: recombinant; tags: N-terminal GST; dsDNA, one strand shown
# T9 sequence: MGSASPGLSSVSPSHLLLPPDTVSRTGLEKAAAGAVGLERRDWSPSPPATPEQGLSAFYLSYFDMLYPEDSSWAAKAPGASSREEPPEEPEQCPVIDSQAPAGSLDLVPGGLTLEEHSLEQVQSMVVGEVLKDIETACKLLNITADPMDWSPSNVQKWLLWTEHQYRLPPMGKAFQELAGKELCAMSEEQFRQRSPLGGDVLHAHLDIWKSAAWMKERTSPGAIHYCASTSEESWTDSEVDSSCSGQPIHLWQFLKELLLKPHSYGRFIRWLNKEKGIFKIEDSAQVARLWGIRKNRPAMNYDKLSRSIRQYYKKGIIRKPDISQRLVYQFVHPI
# Outline: as §1
# ETV7 = biological target: T10, ETV7 (Homo sapiens, UniProt Q9Y603 1-341); details: protein: recombinant; tags: N-terminal GST; dsDNA, one strand shown
# T10 sequence: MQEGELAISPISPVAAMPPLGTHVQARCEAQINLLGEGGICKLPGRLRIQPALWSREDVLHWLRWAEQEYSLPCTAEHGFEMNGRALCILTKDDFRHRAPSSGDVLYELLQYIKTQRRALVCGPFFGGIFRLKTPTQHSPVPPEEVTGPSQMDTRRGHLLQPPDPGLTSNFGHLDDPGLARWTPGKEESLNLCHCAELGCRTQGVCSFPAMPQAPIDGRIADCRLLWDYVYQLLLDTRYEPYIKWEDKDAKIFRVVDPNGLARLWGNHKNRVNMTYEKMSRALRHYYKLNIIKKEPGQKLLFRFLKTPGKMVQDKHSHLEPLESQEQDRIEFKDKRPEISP
# Outline: as §1
# ELF5 = biological target: T11, ELF5 (Homo sapiens, UniProt Q9UKW6-2 1-255); details: protein: recombinant; tags: N-terminal GST; dsDNA, one strand shown
# T11 sequence: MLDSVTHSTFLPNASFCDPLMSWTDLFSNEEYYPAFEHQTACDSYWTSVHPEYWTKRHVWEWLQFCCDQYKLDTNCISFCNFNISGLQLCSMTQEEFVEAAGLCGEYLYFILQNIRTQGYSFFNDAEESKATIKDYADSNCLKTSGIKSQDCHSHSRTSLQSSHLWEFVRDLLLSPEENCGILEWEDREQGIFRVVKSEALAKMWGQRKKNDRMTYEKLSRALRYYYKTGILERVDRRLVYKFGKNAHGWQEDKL
# Outline: as §1
# ETV3 = biological target: T12, ETV3 (Homo sapiens, UniProt P41162-2 1-143); details: protein: recombinant; tags: N-terminal GST; dsDNA, one strand shown
# T12 sequence: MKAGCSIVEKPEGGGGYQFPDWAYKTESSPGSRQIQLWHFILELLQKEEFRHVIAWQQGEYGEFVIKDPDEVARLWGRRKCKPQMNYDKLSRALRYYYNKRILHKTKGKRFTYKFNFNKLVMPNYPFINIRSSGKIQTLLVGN
# Outline: as §1
# ETV6 = ETV6 (Homo sapiens, UniProt P41212 1-452); details: protein: recombinant; tags: N-terminal GST; dsDNA, one strand shown
# Outline: as §1
# Sequence of ETV6 (P41212 whole entry): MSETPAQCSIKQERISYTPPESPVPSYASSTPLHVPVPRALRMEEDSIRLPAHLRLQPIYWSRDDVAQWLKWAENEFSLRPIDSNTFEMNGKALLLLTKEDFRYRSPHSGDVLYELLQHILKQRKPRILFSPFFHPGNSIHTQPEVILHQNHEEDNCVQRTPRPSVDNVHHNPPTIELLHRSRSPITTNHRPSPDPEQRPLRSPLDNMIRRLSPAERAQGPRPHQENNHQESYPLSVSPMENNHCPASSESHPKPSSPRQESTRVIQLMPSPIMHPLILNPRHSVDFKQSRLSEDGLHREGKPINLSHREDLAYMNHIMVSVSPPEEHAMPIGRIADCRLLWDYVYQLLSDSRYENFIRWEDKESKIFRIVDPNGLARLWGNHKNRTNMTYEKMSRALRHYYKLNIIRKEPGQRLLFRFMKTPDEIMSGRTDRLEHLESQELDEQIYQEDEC
# Sequence of ETV5 (P41161 whole entry): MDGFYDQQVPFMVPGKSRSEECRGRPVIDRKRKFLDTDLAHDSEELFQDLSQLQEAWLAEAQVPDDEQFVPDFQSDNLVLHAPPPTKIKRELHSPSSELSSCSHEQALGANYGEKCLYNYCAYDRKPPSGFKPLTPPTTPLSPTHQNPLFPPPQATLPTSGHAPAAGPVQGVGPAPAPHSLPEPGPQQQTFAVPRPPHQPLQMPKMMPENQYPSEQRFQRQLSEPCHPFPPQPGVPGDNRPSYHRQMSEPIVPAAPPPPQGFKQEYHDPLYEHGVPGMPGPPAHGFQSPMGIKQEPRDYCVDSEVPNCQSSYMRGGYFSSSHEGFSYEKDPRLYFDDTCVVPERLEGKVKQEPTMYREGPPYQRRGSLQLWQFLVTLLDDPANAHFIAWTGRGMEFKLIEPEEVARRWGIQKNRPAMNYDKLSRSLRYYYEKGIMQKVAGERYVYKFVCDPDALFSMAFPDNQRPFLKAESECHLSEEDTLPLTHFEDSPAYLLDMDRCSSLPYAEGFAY
# Sequence of CRX (O43186 whole entry): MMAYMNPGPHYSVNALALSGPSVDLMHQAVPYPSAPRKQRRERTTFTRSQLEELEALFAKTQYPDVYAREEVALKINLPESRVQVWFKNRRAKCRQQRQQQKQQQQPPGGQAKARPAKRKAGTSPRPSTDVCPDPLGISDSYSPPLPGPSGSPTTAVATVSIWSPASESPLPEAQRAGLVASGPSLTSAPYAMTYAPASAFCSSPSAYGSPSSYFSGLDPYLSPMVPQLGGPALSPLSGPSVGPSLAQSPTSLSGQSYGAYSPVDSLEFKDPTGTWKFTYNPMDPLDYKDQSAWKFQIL
# Sequence of ELF4 (Q99607 whole entry): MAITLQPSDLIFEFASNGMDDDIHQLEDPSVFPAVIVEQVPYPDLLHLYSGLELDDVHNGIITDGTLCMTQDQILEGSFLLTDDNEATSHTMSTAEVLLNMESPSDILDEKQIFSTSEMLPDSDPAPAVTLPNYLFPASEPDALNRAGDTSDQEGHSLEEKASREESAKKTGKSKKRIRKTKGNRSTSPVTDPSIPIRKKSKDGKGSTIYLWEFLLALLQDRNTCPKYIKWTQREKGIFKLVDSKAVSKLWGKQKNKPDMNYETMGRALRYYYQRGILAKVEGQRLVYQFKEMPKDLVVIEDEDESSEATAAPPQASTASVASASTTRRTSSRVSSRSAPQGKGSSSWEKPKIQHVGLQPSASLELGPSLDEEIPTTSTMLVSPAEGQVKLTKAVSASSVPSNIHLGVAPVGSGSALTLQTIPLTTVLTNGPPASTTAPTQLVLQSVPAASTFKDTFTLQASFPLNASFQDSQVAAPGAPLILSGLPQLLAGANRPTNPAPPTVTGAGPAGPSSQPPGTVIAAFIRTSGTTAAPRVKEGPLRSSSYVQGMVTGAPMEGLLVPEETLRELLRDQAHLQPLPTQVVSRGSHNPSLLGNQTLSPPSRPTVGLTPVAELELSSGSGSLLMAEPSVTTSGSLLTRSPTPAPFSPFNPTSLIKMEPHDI
# Sequence of HSF1 (Q00613 whole entry): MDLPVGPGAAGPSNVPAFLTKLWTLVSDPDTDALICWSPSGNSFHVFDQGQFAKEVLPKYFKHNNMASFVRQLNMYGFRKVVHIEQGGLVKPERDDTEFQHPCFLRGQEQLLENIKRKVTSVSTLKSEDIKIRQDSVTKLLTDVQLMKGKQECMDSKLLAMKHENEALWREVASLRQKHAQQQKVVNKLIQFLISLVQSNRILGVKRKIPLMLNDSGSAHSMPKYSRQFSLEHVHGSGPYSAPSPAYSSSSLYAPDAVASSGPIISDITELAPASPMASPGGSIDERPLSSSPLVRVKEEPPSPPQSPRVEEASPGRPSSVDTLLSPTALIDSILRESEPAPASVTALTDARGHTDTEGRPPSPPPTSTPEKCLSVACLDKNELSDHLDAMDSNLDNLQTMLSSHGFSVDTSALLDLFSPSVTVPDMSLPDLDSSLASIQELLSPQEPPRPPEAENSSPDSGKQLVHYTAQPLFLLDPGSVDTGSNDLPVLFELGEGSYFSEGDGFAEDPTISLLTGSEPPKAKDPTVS
# Sequence of ETV1 (P50549 whole entry): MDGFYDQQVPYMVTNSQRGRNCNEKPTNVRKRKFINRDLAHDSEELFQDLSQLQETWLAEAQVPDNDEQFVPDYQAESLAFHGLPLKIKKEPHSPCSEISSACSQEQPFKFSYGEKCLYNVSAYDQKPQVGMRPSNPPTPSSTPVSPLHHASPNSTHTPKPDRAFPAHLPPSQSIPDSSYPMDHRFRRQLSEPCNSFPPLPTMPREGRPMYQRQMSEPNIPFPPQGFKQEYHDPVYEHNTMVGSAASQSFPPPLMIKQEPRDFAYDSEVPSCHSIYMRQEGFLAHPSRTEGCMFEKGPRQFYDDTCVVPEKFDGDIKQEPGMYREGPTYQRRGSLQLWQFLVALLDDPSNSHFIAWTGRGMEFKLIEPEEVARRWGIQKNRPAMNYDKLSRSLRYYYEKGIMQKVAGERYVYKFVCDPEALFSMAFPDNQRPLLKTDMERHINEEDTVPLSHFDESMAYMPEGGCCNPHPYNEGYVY
sequence,measurement,setting,value
CAATCT,binding signal,FEV,"1.2 fold enrichment (6-mer frequency, TF over GST control)"
same,binding signal,ETV5,"1.21 fold enrichment (6-mer frequency, TF over GST control)"
same,binding signal,HSF1,"1.48 fold enrichment (6-mer frequency, TF over GST control)"
same,binding signal,SPIC,"1.19 fold enrichment (6-mer frequency, TF over GST control)"
same,binding signal,ELF4,"1.2 fold enrichment (6-mer frequency, TF over GST control)"
same,binding signal,ELK4,"1.2 fold enrichment (6-mer frequency, TF over GST control)"
same,binding signal,ETV2,"1.3 fold enrichment (6-mer frequency, TF over GST control)"
same,binding signal,ELF3,"1.19 fold enrichment (6-mer frequency, TF over GST control)"
same,binding signal,CRX,"1.42 fold enrichment (6-mer frequency, TF over GST control)"
same,binding signal,ETV1,"1.26 fold enrichment (6-mer frequency, TF over GST control)"
same,binding signal,ERF,"1.21 fold enrichment (6-mer frequency, TF over GST control)"
same,binding signal,ETV3L,"1.14 fold enrichment (6-mer frequency, TF over GST control)"
same,binding signal,ETS2,"1.18 fold enrichment (6-mer frequency, TF over GST control)"
same,binding signal,SPDEF,"1.03 fold enrichment (6-mer frequency, TF over GST control)"
same,binding signal,ETV7,"1.25 fold enrichment (6-mer frequency, TF over GST control)"
same,binding signal,ELF5,"1.16 fold enrichment (6-mer frequency, TF over GST control)"
same,binding signal,ETV3,"1.19 fold enrichment (6-mer frequency, TF over GST control)"
same,binding signal,ETV6,"1.19 fold enrichment (6-mer frequency, TF over GST control)"
